Measured values reported in PubChem BioAssay AID1508601 (ICCB-Longwood Screening Facility, Harvard Medical School, 2020).
About 85 (1%) of roughly 5,700 compounds were called active. Cut-off read from the data, not from the text of the source: active = p53-positive nuclei above about 36% (passing the limit was not always enough); inactive = the rest. The list comes from a sample in which actives are over-represented; it also holds similar structures and randomly drawn compounds.

Key:
[1] = nuclear p53 accumulation, HPV+ cells – imaging, p53-positive nuclei imaging, 24 h, 48 h (AID 1508601); settings: 24/48 h
[2] = target: Cellular tumor antigen p53 (Homo sapiens) (UniProt P04637); test: as above; settings: 24/48 h, stronger effect = higher value
[3] = measured here: cell number at 24 h, Library stock concentration: 3.33 mM
[4] = measured here: cell number at 48 h, Library stock concentration: 3.33 mM
[5] = Library stock concentration: 3.33 mM
[6] = measured here: p53 positive nuclei at 24 h, Library stock concentration: 3.33 mM
[7] = measured here: cell number at 24 h, Library stock concentration: 80 uM
[8] = measured here: cell number at 24 h, Library stock concentration: 400 uM
[9] = measured here: cell number at 24 h, Library stock concentration: 2 mM
[10] = measured here: cell number at 24 h, Library stock concentration: 10 mM
[11] = measured here: cell number at 48 h, Library stock concentration: 80 uM
[12] = measured here: cell number at 48 h, Library stock concentration: 400 uM
[13] = measured here: cell number at 48 h, Library stock concentration: 2 mM
[14] = measured here: cell number at 48 h, Library stock concentration: 10 mM
[15] = Library stock concentration: 80 uM
[16] = Library stock concentration: 400 uM
[17] = Library stock concentration: 2 mM
[18] = Library stock concentration: 10 mM
[19] = measured here: p53 positive nuclei at 24 h, Library stock concentration: 80 uM
[20] = measured here: p53 positive nuclei at 24 h, Library stock concentration: 400 uM
[21] = measured here: p53 positive nuclei at 24 h, Library stock concentration: 2 mM
[22] = measured here: p53 positive nuclei at 24 h, Library stock concentration: 10 mM

Sequence of Cellular tumor antigen p53 (Homo sapiens) (P04637 whole entry, looked up): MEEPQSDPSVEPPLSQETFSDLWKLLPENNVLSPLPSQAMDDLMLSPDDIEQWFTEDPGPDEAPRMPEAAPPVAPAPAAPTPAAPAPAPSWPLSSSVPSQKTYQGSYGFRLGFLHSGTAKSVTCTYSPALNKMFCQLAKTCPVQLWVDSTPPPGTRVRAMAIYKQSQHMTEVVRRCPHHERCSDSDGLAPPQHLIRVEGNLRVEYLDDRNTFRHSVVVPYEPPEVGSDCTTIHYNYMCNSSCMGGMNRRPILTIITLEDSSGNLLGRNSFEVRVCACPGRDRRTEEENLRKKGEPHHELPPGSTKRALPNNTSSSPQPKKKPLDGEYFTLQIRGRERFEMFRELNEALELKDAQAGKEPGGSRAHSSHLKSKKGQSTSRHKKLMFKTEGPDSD

In the case of `C[C@]12CC[C@H]3c4ccc(O)cc4CC[C@H]3[C@@H]1CCC2=O`, the nuclei count, normalised [1, 3] was 111%, the nuclei count, normalised [1, 4] was 121% and the p53-positive nuclei, normalised [2, 5] was -0.0334% (inactive). It also gave a p53-positive nuclei, normalised [2, 6] of -0.211%.

For `COC(=O)[C@]12CCC(C)(C)C[C@@H]1[C@@H]1C(=O)C=C3[C@]4(C)C=C(C#N)C(=O)C(C)(C)[C@@H]4CC[C@@]3(C)[C@]1(C)CC2`, the nuclei count, normalised [1, 3] was 36.3%, the nuclei count, normalised [1, 4] was 29.9% and the p53-positive nuclei, normalised [2, 5] was 79.7% (active). It also gave a p53-positive nuclei, normalised [2, 6] of 88.9%.

With `CCCCN=C(N)NO` the nuclei count, normalised ([1]; measured here: cell number at 24 h, concentration not given here) was 99.4%, the nuclei count, normalised ([1]; measured here: cell number at 48 h, concentration not given here) was 99.4% and the p53-positive nuclei, normalised ([2]; concentration not given here) was -0.143% (inactive). The p53-positive nuclei, normalised ([2]; measured here: p53 positive nuclei at 24 h, concentration not given here) was -0.0268%.

With `Cc1nc(N)sc1-c1ccnc(Nc2ccc(N3CCOCC3)cc2)n1` the nuclei count, normalised [1, 3] was 40.5%, the nuclei count, normalised [1, 4] was 28.3% and the p53-positive nuclei, normalised [2, 5] was -0.214% (inactive). The p53-positive nuclei, normalised [2, 6] was -0.143%.

Compound `Fc1cc(-c2ccnc(Nc3ccc(-n4cnc(N5CCOCC5)n4)cc3)n2)cc(N2CCOCC2)c1` has a nuclei count, normalised [1, 7] of 86.7%, a nuclei count, normalised [1, 8] of 101% and a nuclei count, normalised [1, 9] of 64.8%. The nuclei count, normalised [1, 10] was 36.4%, the nuclei count, normalised [1, 11] was 73% and the nuclei count, normalised [1, 12] was 81%. For the same compound, the nuclei count, normalised [1, 13] was 43.7%, the nuclei count, normalised [1, 14] was 21.7% and the p53-positive nuclei, normalised [2, 15] was 27.8% (inactive). For the same compound, the p53-positive nuclei, normalised [2, 16] was 13.6% (inactive), the p53-positive nuclei, normalised [2, 17] was 90.9% (active) and the p53-positive nuclei, normalised [2, 18] was 38.1% (inactive). The p53-positive nuclei, normalised [2, 19] was 7.9%, the p53-positive nuclei, normalised [2, 20] was 2.88% and the p53-positive nuclei, normalised [2, 21] was 49.4%. The p53-positive nuclei, normalised [2, 22] was 15.7%.

Work on `O=C(Nc1ccc(-c2ccnc(Nc3ccc(N4CCOCC4)cc3)n2)cc1)C1CCCN1` (configuration not stated) yielded a nuclei count, normalised [1, 7] of 114%, a nuclei count, normalised [1, 8] of 116% and a nuclei count, normalised [1, 9] of 107%. The nuclei count, normalised [1, 3] was 102%, the nuclei count, normalised [1, 10] was 104% and the nuclei count, normalised [1, 11] was 109%. For the same compound, the nuclei count, normalised [1, 12] was 109%, the nuclei count, normalised [1, 13] was 104% and the nuclei count, normalised [1, 4] was 95.9%. The nuclei count, normalised [1, 14] was 101%, the p53-positive nuclei, normalised [2, 15] was 0.0592% (inactive) and the p53-positive nuclei, normalised [2, 16] was -0.0399% (inactive). For the same compound, the p53-positive nuclei, normalised [2, 17] was -0.0329% (inactive), the p53-positive nuclei, normalised [2, 5] was -0.0902% (inactive) and the p53-positive nuclei, normalised [2, 18] was 0.0109% (inactive). The p53-positive nuclei, normalised [2, 19] was 0.0145%, the p53-positive nuclei, normalised [2, 20] was -0.114% and the p53-positive nuclei, normalised [2, 21] was 0.0282%. It also gave a p53-positive nuclei, normalised [2, 6] of -0.231% and a p53-positive nuclei, normalised [2, 22] of -0.058%.
